PubChem BioAssay (EPA / NIEHS)
Calls of active or inactive are those of the source. How the source made its calls: active means hit-call score of the fitted dose curve at least 0.9, where 1 is the maximum; inactive means score below 0.9.

assay: APR_HepG2_MitoMass_24hr: Apredica 24-hour HepG2 Assay for Mitochondrial Mass (AID 2282912); details: high-content imaging, actives raise or lower the signal
Method: APR_HepG2_24hr is a cell-based, multiplexed-readout assay that uses HepG2, a human liver cell line, with measurements taken at 24 hours after chemical dosing in a 384-well plate.APR_HepG2_MitoMass_24hr is one of 10 assay component(s) measured or calculated from the APR_HepG2_24hr assay. It is designed to make measurements of cell phenotype, a form of morphology reporter, as detected with fluorescence intensity signals by HCS Fluorescent Imaging technology.Data from the assay component APR_HepG2_MitoMass_24hr was analyzed into 1 assay endpoint. This assay endpoint, APR_HepG2_MitoMass_24hr, was analyzed with bidirectional fitting relative to DMSO as the negative control and baseline of activity. Using a type of morphology reporter, gain or loss-of-signal activity can be used to understand changes in the signaling. Furthermore, this assay endpoint can be referred to as a primary readout, because this assay has produced multiple assay endpoints where this one serves a signaling function. To generalize the intended target to other relatable targets, this assay endpoint is annotated to the cell morphology intended target family, where the subfamily is organelle conformation.
Cells were treated with dimethyl sulfoxide (DMSO) as a solvent control at a final concentration of 0.5% v/v or with compounds in DMSO with a resulting final DMSO concentration of 0.5% v/v. Compound treatment was done at concentrations of 0.39, 0.78, 1.56, 3.12, 6.24, 12.5, 25, 50, 100, and 200 uM in duplicate on each plate. Cells were treated with compounds for 1, 24, or 72 hr. Carbonyl […] m-chloro-phenylhydrazone (CCCP) and taxol were used as positive controls for mitochondrial function and cytoskeletal stability, respectively; DMSO served as the negative control for this experiment. Cells were fixed by the direct addition of 50 uL formaldehyde in Hank's Balanced Salt Solution (HBSS) to a final concentration of 3.7%. After incubation in the fixation medium for 30 min at room temperature (293-298 K), cells were rinsed twice with HBSS and treated with cell permeabilization buffer (16 uL of 0.5% Triton X-100) for 10 min at room temperature (293-298 K) before labeling. For mitochondrial membrane potential and mitochondrial measurements, pre-fixed cells were incubated with 50 uL of MitoTracker Red CMXRos (Invitrogen) at a concentration of 250 nM for 30 min before fixation. In the remaining cases, post-fixed cells were labeled by incubation with a multiplexed mixture of primary antibodies in HBSS for 60 min at room temperature (293-298 K) to detect immunoreactivity of c-Jun (1:500), phospho-histone H3 (1:100), phospho-histone H2A.x (1:200), p53 (1:400), alpha-tubulin (1:200) and Hoechst 33342 (2 ug/mL). Cells were labeled for multiplexed imaging on two separate plates: a) Hoechst 33342, MitoTracker Red, phospho-histone H3, and alpha-tubulin, and b) Hoechst 33342, phospho-histone H2A.x, and c-Jun. A final rinse with HBSS (50 uL) was performed before analysis. The primary and secondary antibodies for the proteins were phospho-histone H3 (rabbit anti-phospho-histone H3 and FITC-donkey anti-rabbit IgG), phospho-histone H2A.x (mouse anti-phospho-histone H2A.x and FITC-donkey anti-mouse IgG), c-Jun (rabbit anti-phospho-c-Jun and Cy3-donkey anti-rabbit IgG), p53 (sheep anti-p53 and Cy5-donkey anti-sheep IgG), alpha-tubulin (mouse anti-alpha-tubulin and Cy5-donkey anti-mouse IgG). These antibodies are available as the CellCiphr HepG2 assay kit (Millipore).Digital images of each well were captured using a Cellomics ArrayScan VTI (Thermo Scientific Cellomics) (0.8 NA objective, 0.63x optical coupler, and XF-93 filter set) at 20x magnification. The images were acquired using the autofocus feature of the ArrayScan instrument, which entails the following steps. First, the camera focuses on channel 1 (Hoechst 33342), where nuclei are identified. Second, a Z offset of 1 um is used for capturing mitochondria (MitoTracker Red). […]

Compound	outcome	AC50
CN(C)C(=S)S	inactive	
CC(C)O.CC(C)O.OCCN(CCO)CCO.OCCN(CCO)CCO.[Ti]	inactive	
Oc1c(Cl)cc(Cl)cc1Cl	inactive	
N#Cc1cccnc1	inactive	
O=C(O)C1(c2ccc3c(c2)OC[C@H](Cc2ccc(-c4ccccc4)cc2)[C@H]3O)CCCC1		112 µM (active)
CCCCCCCCCCCCc1cccc(S(=O)(=O)O)c1	inactive	
Clc1cccc(Cl)c1Cl	inactive	
OCCN(CCO)CCO	inactive	
COc1ccccc1N	inactive	
O=C(N[C@H]1CN2CCC1CC2)c1ccc2c(c1)OCCO2	inactive	
Oc1cc(Cl)c(Cl)cc1Cl		46.7 µM (active)
Clc1cccc(Cl)c1	inactive	
Cc1cc(C)cc(C)c1	inactive	
CC(C)(C)c1ccccc1O	inactive	
